Assay results reported in paper PMC5540273 (PLoS ONE, 2017).

system: T1, CTK; conditions: concentration: 1 μM,replicates: in singlicate; n = 1
T1 construct: gene MATK
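Also: KINOMEscan kinase panel screen.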

SMILES | %Inh [%]
C[C@@H]1CCN(C(=O)CC#N)C[C@@H]1N(C)c1ncnc2[nH]ccc12 | 0
CC(C)Nc1cc(-c2ccc3c(N)n[nH]c3c2)nc(N)n1 [GSK2221681] | 0
CCN(CC)CCCCNc1ncc2cc(-c3c(Cl)cccc3Cl)c(NC(=O)NC(C)(C)C)nc2n1 | 15
Cl.Oc1cc(-c2nc(-c3ccccc3)[nH]c2-c2ccncc2)ccc1Cl [SB-386023] | 38
C[C@H]1Oc2cc(cnc2N)-c2c(nn(C)c2C#N)CN(C)C(=O)c2ccc(F)cc21 | 0
Cl.Cl.Nc1nc(-c2ccc3c(N)n[nH]c3c2)cc(N2CCCC(NC(=O)c3ccccc3)C2)n1 (stereo not drawn) [GSK2286775] | 6
Cc1cc2cn[nH]c2cc1-c1cccc2c(N)c(C(N)=O)nnc12 | 80
CCn1c(-c2nonc2N)nc2c(C#CC(C)(C)O)nc(OCCN)cc21.Cl.Cl [GSK902056] | 0
C=CC(=O)Nc1cc2c(Nc3ccc(F)c(Cl)c3)ncnc2cc1OCCCN1CCOCC1 [GW781483] | 4
Nc1nc(Nc2ccccc2)cc(-c2ccc3c(N)n[nH]c3c2)n1 [GSK2225749] | 0
Cc1cc(C(=O)Nc2ccc(Oc3ccc4nc(NC(=O)C5CC5)cn4n3)cc2)nn1-c1ccccc1 | 0
C[C@@H](Oc1cc(-c2cnn(C3CCNCC3)c2)cnc1N)c1c(Cl)ccc(F)c1Cl | 13
NC(=O)c1cc(-c2ccccc2)cc2c(C3CCNCC3)c[nH]c12 [GSK301362] | 4
Cc1occc1-c1nc(N)c(OC[C@@H](N)Cc2c[nH]c3ccccc23)cc1-c1cc2c(C)n[nH]c2cn1 [GSK1660450] | 11
Cc1n[nH]c2ccc(-c3cc(OC[C@@H](N)Cc4ccccc4)cnc3-c3ccoc3)cc12.O=C(O)C(F)(F)F.O=C(O)C(F)(F)F [GSK507358] | 0
Cc1ccc(-n2nc(C(C)(C)C)cc2NC(=O)Nc2ccc(OCCN3CCOCC3)c3ccccc23)cc1 [GW839464] | 0
COc1ccc(C[C@@H](CN)NC(=O)c2cc(Br)c(-c3ccnc4[nH]ccc34)s2)cc1.Cl.Cl [GSK1389063] | 2
O=C(NCCNc1ccnc(NCc2ccc(F)cc2)n1)c1cc2ccccc2s1 [GSK1379944] | 0
CCN(CC)CCOc1ccc(Nc2ncc3cc(-c4c(Cl)cccc4Cl)c(=O)n(C)c3n2)cc1 [SB-601273] | 27
CN(C)CCOc1ccc(-c2cc(-c3c[nH]nc3-c3ccccn3)ccn2)cc1 [GW835314] | 48
Cl.Cl.NC[C@H](Cc1ccc(C(F)(F)F)cc1)NC(=O)c1cc(Br)c(-c2ccnc3[nH]ccc23)s1 [GSK1487252] | 0
CNC(=O)c1ccccc1Sc1ccc2c(/C=C/c3ccccn3)n[nH]c2c1 | 8
CN(C)CC(O)COc1ccc(Nc2nccc(-c3cnn4nc(N5CCOCC5)ccc34)n2)cc1 (stereo not drawn) [GW767488] | 1
Cl.Cl.NC[C@H](CC1CCCCC1)NC(=O)c1cc(Br)c(-c2ccnc3[nH]ccc23)s1 [GSK1581427] | 0
Cc1ccc2c(-c3ccncc3)c(-c3ccc(F)cc3)nn2c1.Cl [GW461484] | 0
O=C(NCCCN1CCOC1=O)c1cnc(NCc2cc(Cl)ccc2Cl)nc1NC1CCCC1 | 0
CC(C)N1C(=O)Cc2cc(Nc3ncc(C(F)(F)F)c(NCc4cccc(S(C)(=O)=O)c4)n3)ccc21 | 64
